Measured values published in PubChem BioAssay AID1835 (Johns Hopkins Ion Channel Center, 2009).
About 750 (31%) of roughly 2,400 compounds were called active.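 Rule for the calls: active = median signal gain over dofetilide-blocked control wells reaching their mean plus 3 SD, so readout 1 at least 0; inactive = the rest.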 The list shows a part of the results.

These compounds were tested against Voltage-gated inwardly rectifying potassium channel KCNH2 (Homo sapiens) (UniProt Q12809) (assay: modulators restoring hERG flux under dofetilide – cell-based, thallium flux, duplicate retest, dofetilide IC70, confirmation (AID 1835)). Settings: hERG cell line, FluxOR thallium flux, dofetilide-blocked; at 10 µM; hits give high values.
Chain of Voltage-gated inwardly rectifying potassium channel KCNH2 (Homo sapiens) (Q12809 whole entry, looked up): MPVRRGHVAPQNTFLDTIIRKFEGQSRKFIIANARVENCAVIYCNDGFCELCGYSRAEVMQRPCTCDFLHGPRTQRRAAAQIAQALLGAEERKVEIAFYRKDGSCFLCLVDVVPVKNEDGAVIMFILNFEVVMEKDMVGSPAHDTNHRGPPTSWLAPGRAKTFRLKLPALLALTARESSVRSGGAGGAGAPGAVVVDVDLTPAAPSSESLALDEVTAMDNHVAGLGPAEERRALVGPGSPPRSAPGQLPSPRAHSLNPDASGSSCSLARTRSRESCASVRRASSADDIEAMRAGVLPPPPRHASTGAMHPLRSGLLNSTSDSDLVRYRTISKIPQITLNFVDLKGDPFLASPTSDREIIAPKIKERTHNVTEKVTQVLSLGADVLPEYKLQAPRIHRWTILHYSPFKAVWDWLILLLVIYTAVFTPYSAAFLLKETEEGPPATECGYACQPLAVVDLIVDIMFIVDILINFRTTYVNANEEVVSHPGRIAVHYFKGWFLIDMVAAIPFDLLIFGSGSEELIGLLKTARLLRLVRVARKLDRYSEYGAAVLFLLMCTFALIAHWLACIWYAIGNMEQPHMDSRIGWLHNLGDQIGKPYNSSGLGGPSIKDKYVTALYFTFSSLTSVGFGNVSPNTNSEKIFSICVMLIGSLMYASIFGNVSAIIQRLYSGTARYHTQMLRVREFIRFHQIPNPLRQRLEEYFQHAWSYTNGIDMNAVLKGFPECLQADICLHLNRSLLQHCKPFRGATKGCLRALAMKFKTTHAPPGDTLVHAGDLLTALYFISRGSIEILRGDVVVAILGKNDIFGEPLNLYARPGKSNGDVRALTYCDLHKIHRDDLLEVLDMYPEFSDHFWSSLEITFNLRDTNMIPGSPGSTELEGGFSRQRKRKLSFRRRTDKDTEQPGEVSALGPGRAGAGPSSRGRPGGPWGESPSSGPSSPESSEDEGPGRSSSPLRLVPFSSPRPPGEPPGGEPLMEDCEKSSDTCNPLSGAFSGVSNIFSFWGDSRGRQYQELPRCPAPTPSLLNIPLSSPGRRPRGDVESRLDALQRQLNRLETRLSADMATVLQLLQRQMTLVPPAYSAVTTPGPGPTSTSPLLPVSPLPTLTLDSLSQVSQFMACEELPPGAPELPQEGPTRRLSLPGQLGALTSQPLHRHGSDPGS

Compound	activity increase over dofetilide control, less the hit threshold
CSC(=S)N/N=C/c1ccc(Br)cc1	46% (active)
N=c1c2cn[nH]c2nc(SCC(=O)c2ccc(Br)cc2)n1-c1ccc(Br)cc1	-3% (inactive)
CC(Oc1ccc(Cl)cc1Cl)C(=O)NC(=S)N1CCc2ccccc21 (configuration not stated)	36% (active)
NC(=O)C1CCN(C(=O)CCC(=O)c2ccc(F)cc2)CC1	-4% (inactive)
CCOc1ccc(C(=O)NC(=S)N(Cc2ccccc2)Cc2ccccc2)cc1	73% (active)
COc1cc2c(=O)nc3n(c2cc1OC)C(c1ccccc1)N=C(N)N3 (configuration not stated)	-8% (inactive)
Cc1nnc(SCc2cc(=O)oc3cc(O)ccc23)n1Cc1ccccc1	12% (active)
Cn1ncc2c(NNC(=O)c3ccc(O)cc3)ncnc21	-15% (inactive)
COCCN(C(=O)CSc1nnc(C)n1Cc1ccccc1)c1c(N)n(CC(C)C)c(=O)[nH]c1=O	1% (active)
COc1ccccc1NC(=O)Cc1nnc(SCC(=O)Nc2nccs2)n1C	-10% (inactive)
COc1ccc(-c2c(C)c3ccc(OCC(C)=O)cc3oc2=O)cc1	-20% (inactive)
Cc1cc([N+](=O)[O-])ccc1-c1ccc(C2Nc3ccccc3C(=O)N2O)o1 (configuration not stated)	7% (active)
O=S(=O)(Nc1cccc(-n2cnnn2)c1)c1ccc(Cl)nc1	-11% (inactive)
Cc1nonc1CN(C)C(=O)c1ccc(OC2CCN(Cc3ccccn3)CC2)cc1	3% (active)
CC1=[N+]([O-])C(C)(C)C(c2ccc(Br)cc2)=[N+]1[O-]	-3% (inactive)
COc1cc(OC)cc(-c2nc3ccccc3c(=O)n2OC(=O)c2ccc(Br)cc2)c1	-26% (inactive)
CCc1ccc(/C=N/NC(=O)c2nnn(-c3nonc3N)c2C(C)C)cc1	-22% (inactive)
CNC(=O)c1cc(C(=O)c2ccc(F)cc2C(F)(F)F)c[nH]1	-7% (inactive)
O=C(O)/C=C/C(=O)Nc1ccc(OC(F)(F)F)cc1	-3% (inactive)
O=c1c(O)c(-c2cccs2)oc2ccc(Cl)cc12	92% (active)
N#Cc1c(NC(=O)c2cc(-n3cnnc3)ccc2Cl)sc2c1CCCC2	5% (active)
CC(C)Oc1cccc(C(=O)N2CCCC2)c1	-4% (inactive)
COc1ccc(OC(=O)Cc2cccc3ccccc23)cc1	-13% (inactive)

Compound	activity increase over dofetilide control, less the hit threshold
Cc1ccc(N/C=C/C(=O)c2cccs2)cc1	-15% (inactive)
S=C(NCc1ccco1)N1CCN(c2nc(-c3ccccc3)cs2)CC1	-13% (inactive)
COC(=O)c1ccc(C2C(C#N)=C(N)Oc3cc(O)ccc32)cc1 (configuration not stated)	69% (active)
CCC1CCCCN1C(=S)NC(=O)c1cccs1 (configuration not stated)	4% (active)
COc1ccc(C2/C(=C(/O)c3ccc(Br)cc3)C(=O)C(=O)N2C)cc1 (configuration not stated)	-7% (inactive)
COc1ccc(CCNC(=O)CSc2ccc3nnc(CCNC(=O)c4ccccc4)n3n2)cc1OC	-13% (inactive)
CS(=O)(=O)N(Cc1ccccc1)c1ccc(C(=O)Nc2ccc(C(N)=O)cc2)cc1	82% (active)
O=C(NCC(c1cccs1)N1CCOCC1)c1cc(S(=O)(=O)N2CCOCC2)ccc1F (configuration not stated)	-22% (inactive)
COc1ccc(S(=O)(=O)N(CCc2ccccc2)CC(=O)O)cc1	-12% (inactive)
CCOC(=O)c1sc(NC(=S)NC(=O)c2ccco2)nc1C	7% (active)
O=C(NN=C1c2ccccc2-c2ccccc21)c1ccccc1	-5% (inactive)
COC(=O)Cc1[nH]n(-c2nc3ccccc3s2)c(=O)c1C(C)=Nc1ccc(C)cc1	-1% (inactive)
O=C(NC(=S)N1CCN(Cc2ccc3c(c2)OCO3)CC1)c1ccc(Cl)cc1	21% (active)
COc1ccccc1Cn1c(=S)[nH]c2ccc(Br)cc2c1=O	6% (active)
c1ccc(OCc2nn3c(Cn4cnc5ccccc54)nnc3s2)cc1	-10% (inactive)
Cc1ccccc1-c1nnn(CC(=O)NCc2ccc3c(c2)OCO3)n1	-13% (inactive)
O=C(O)c1ccc(S(=O)(=O)/N=C2\C=C(Nc3ccccc3F)C(=O)c3ccccc32)cc1	4% (active)
O=C(c1n[nH]c2c1CCCC2)n1ccnc1	-2% (inactive)
Cc1cc(OCC(=O)Nc2cc(S(=O)(=O)N3CCOCC3)ccc2N2CCCC2)ccc1C(C)C	-7% (inactive)
O=C(NC(=S)Nc1ccc(N2CCCCC2)cc1)c1cccs1	-2% (inactive)
CCOc1ccccc1NC(=S)NC(=O)c1ccco1	3% (active)
Cc1ccc(CNC(=O)CCc2ccc(S(=O)(=O)NCC(C)C)cc2)cc1	-8% (inactive)
O=c1[nH]c2ccccc2nc1C(F)(F)C(F)F	-11% (inactive)

Compound	activity increase over dofetilide control, less the hit threshold
O=C(N/N=C/c1ccc2cccc(OCc3ccccc3)c2n1)c1ccc(Br)cc1	-9% (inactive)
CC(=O)c1c(N)[nH]c(-c2ccccc2)nc1=S	1% (active)
COc1cccc(NC(=O)CSCc2n[nH]c(=O)[nH]2)c1	-20% (inactive)
CCN(CC)S(=O)(=O)c1cc(OC)ccc1N=Nc1ccc(O)c2ncccc12	27% (active)
COCC(=O)N(Cc1ccco1)c1nnc(C2CCOC2)s1 (configuration not stated)	-19% (inactive)
Cc1noc(C)c1CSc1ncnc2sc3c(c12)CCCCC3	4% (active)
Cc1ccc(C(C)C)cc1OCC(=O)Nc1ccc(N2CCCCC2)cc1	-11% (inactive)
CCC1(c2ccc(Cl)cc2)NC(=S)N(c2ccccc2)N1 (configuration not stated)	96% (active)
CN(C)/C=C1/C(=O)N(c2ccc([N+](=O)[O-])cc2)N=C1c1ccccc1	2% (active)
O=C(/C=C/c1ccccc1)c1cc(Br)ccc(=O)c1O	19% (active)
CCCC(=O)NC(=S)Nc1nc(-c2ccc(OC)cc2)cs1	-11% (inactive)
COc1cc(/C=C2/C(=O)NN(c3ccccc3)C2=O)cc(Br)c1O	-25% (inactive)
O=C(NC(=S)N1CCc2ccccc21)c1ccc(Br)o1	12% (active)
Cc1nn(C)cc1C(=O)Nc1ccc2c(c1)OCCO2	-8% (inactive)
Cc1ccc(/C=N/Nc2nc(C(C)(C)C)cs2)o1	-17% (inactive)
Cc1ccc(C(C)C)c(OCc2n[nH]c(=S)o2)c1	-4% (inactive)
CSc1cccc(NC(=O)CN2C(=O)c3ccccc3S2(=O)=O)c1	-19% (inactive)
CN(NC1OC(=O)c2ccccc21)c1ccccc1[N+](=O)[O-] (configuration not stated)	-4% (inactive)
CCCN(Cc1ccccc1)C(=S)NC(=O)c1ccccc1[N+](=O)[O-]	52% (active)
COc1ccc(-c2csc(NC(=S)NC(=O)c3ccco3)n2)cc1Br	-17% (inactive)
Oc1c(Br)cc(Br)cc1CNc1cccc2cccnc12	-19% (inactive)
